Assay results published in PubChem BioAssay (NCATS).
Inconclusive results are not listed. Activity calls are given as the source filed them. Calls come from the whole dose curve; as a rule, active = well fitted curve in the direction sought with a large enough effect; inconclusive = small, poorly fitted or top-dose-only effect, or another doubt; inactive = no such curve, though single readings can be large; an effect the other way counts as inactive or inconclusive.

How the values were obtained:
[1] = NS1 protein of Zika virus - qHTS assay to identify small molecule inhibitors in human HEK 293 cells (AID 1347053); note: nearly all actives have a fitted effect of over 55% in size
Summary of the method: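 Inhibition of NS1 expression was scored in HEK 293 cells given compound 1 h ahead of MR766 virus (MOI = 0.5). Following 24 h at 37 C, two anti-NS1 antibodies generated a TR-FRET signal, scaled between uninfected and infected controls.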

[2] = qHTS of pediatric cancer cell lines to identify multiple opportunities for drug repurposing: Primary screen for TC32 cells (AID 1347089); note: nearly all actives have a fitted effect of over 60% in size
Summary of the method: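 TC32 cells, 500-1,000/well in growth medium, compound-treated 48 h at 37 °C; viability from CellTiter-Glo luminescence. Primary screen: MIPE 11-point (0.78 nM–46 µM final), NPC 8-point (0.59 nM–46 µM final); confirmatory at 11-point dilutions.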

[3] = qHTS of pediatric cancer cell lines to identify multiple opportunities for drug repurposing: Primary screen for DAOY cells (AID 1347090); note: nearly all actives have a fitted effect of over 55% in size
Summary of the method: (§1)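 Eight- or eleven-point concentration series, 48 h treatment at 37 degrees C in growth media; readout CellTiter-Glo luminescence. Potency and efficacy were taken from the concentration-response curves.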

[4] = qHTS of pediatric cancer cell lines to identify multiple opportunities for drug repurposing: Primary screen for SJ-GBM2 cells (AID 1347091)
Summary of the method: as §1

[5] = qHTS of pediatric cancer cell lines to identify multiple opportunities for drug repurposing: Primary screen for A673 cells (AID 1347092); note: nearly all actives have a fitted effect of over 45% in size
Summary of the method: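 A673 cells (500-1,000 cells/well) were treated 48 hours at 37 degrees C with compounds at 11-point (0.78 nM to 46 µM) or 8-point (0.59 nM to 46 µM) dilutions. Viability read by CellTiter-Glo luminescence; concentration-response curves fitted.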

[6] = qHTS of pediatric cancer cell lines to identify multiple opportunities for drug repurposing: Primary screen for SK-N-MC cells (AID 1347093)
Summary of the method: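 Metabolically active cells were quantified by ATP-dependent luminescence (CellTiter-Glo, 15 min at room temperature) following 48 h treatment. Cells had been plated at 500-1,000 per well and settled for 5 h beforehand.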

[7] = qHTS of pediatric cancer cell lines to identify multiple opportunities for drug repurposing: Primary screen for BT-37 cells (AID 1347094)
Summary of the method: (§2)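 Following a 5-hour attachment period, cells at 500-1,000/well received compounds and were cultured for 48 hours. CellTiter-Glo was added and luminescence read to estimate viable, metabolically active cells.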

[8] = qHTS of pediatric cancer cell lines to identify multiple opportunities for drug repurposing: Primary screen for NB-EBc1 cells (AID 1347095)
Summary of the method: as §2

[9] = qHTS of pediatric cancer cell lines to identify multiple opportunities for drug repurposing: Primary screen for U-2 OS cells (AID 1347096); note: nearly all actives have a fitted effect of over 50% in size
Summary of the method: (§3)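 Cells (500-1,000/well) in growth media were settled 5 h at 37 degrees C, then given compounds for 48 h. Viability was read as CellTiter-Glo luminescence. Primary runs used MIPE at 11 points (0.78 nM-46 µM) and NPC at 8 points (0.59 nM-46 µM); follow-ups used 11 points.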

[10] = qHTS of pediatric cancer cell lines to identify multiple opportunities for drug repurposing: Primary screen for Saos-2 cells (AID 1347097); note: nearly all actives have a fitted effect of over 40% in size
Summary of the method: as §2

[11] = qHTS of pediatric cancer cell lines to identify multiple opportunities for drug repurposing: Primary screen for SK-N-SH cells (AID 1347098); note: nearly all actives have a fitted effect of over 65% in size
Summary of the method: (§4)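 Cells (500-1,000/well) rested 5 h, then received compounds for 48 h; metabolically active cells were measured by CellTiter-Glo luminescence. Final concentrations spanned up to 46 µM (MIPE, 11-point) or 0.59 nM-46 µM (NPC, 8-point) in primary screens, 11-point in follow-ups.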

[12] = qHTS of pediatric cancer cell lines to identify multiple opportunities for drug repurposing: Primary screen for LAN-5 cells (AID 1347100)
Summary of the method: as §3

[13] = qHTS of pediatric cancer cell lines to identify multiple opportunities for drug repurposing: Primary screen for BT-12 cells (AID 1347101); note: nearly all actives have a fitted effect of over 25% in size
Summary of the method: as §4

[14] = qHTS of pediatric cancer cell lines to identify multiple opportunities for drug repurposing: Primary screen for Rh18 cells (AID 1347102); note: nearly all actives have a fitted effect of over 65% in size
Summary of the method: as §3

[15] = qHTS of pediatric cancer cell lines to identify multiple opportunities for drug repurposing: Primary screen for NB1643 cells (AID 1347099); note: nearly all actives have a fitted effect of over 50% in size
Summary of the method: as §2

Measured: Potency
Potency is the fitted concentration of half-maximal effect.

CC(C)n1nc(-c2ccc3oc(N)nc3c2)c2c(N)ncnc21
active: [1] 0.0209 µM | [2] 0.0117 µM | [3] 0.0148 µM | [4] 0.0019 µM | [5] 0.0037 µM | [6] 0.001 µM | [7] 0.0043 µM | [8] 0.0132 µM | [9] 0.148 µM | [10] 0.935 µM | [11] 21.5 µM | [12] 18.7 µM | [13] 0.306 µM | [14] 0.235 µM

COc1ccc2cccc(CCNC(C)=O)c2c1
not listed: [15]
inactive: all other assays above

Cc1ccccc1C(C(=O)NC1CCCCC1)N(C(=O)Cn1ccnc1C)c1cccc(F)c1 (stereo not given)
active: [6] 23.5 µM
not listed: [8] | [10]
inactive: all other assays above

NC1=N[C@@]2(c3cc(NC(=O)c4ccc(F)cn4)ccc3F)COC[C@@H]2CS1
active: [3] 4.69 µM | [4] 0.296 µM | [5] 0.0074 µM | [6] 0.833 µM | [7] 0.122 µM | [8] 1.87 µM | [10] 0.372 µM | [12] 0.132 µM | [13] 0.153 µM
inactive: [1] | [2] | [9] | [15] | [14]

CC(C)(C(=O)NCC(F)(F)C(F)(F)F)C(=O)N[C@@H]1C(=O)Nc2ccccc2-c2ccccc21
inactive: [1] | [2] | [9] | [14]
active: [3] 18.7 µM | [4] 1.05 µM | [5] 0.0935 µM | [6] 3.72 µM | [8] 4.69 µM | [12] 0.662 µM | [13] 1.09 µM

O=C1C[C@@H](c2ccc(O)cc2)Oc2cc(O)cc(O)c21
not listed: [10] | [13]
inactive: all other assays above

CCc1ccc(OCc2ccccc2C(=O)Nc2ccc3nc(C)cc(N)c3c2)cc1
active: [1] 2.96 µM | [2] 20.8 µM | [3] 11.8 µM | [4] 23.5 µM | [5] 2.96 µM | [6] 5.9 µM | [7] 8.63 µM | [9] 7.43 µM | [10] 14.8 µM | [11] 12.1 µM | [15] 8.33 µM | [12] 8.33 µM | [13] 9.68 µM | [14] 8.33 µM

O=c1cc(N2CCOCC2)oc2c(-c3cccc4c3sc3ccccc34)cccc12
inactive: [2] | [11]
active: [1] 18.7 µM | [3] 18.7 µM | [4] 5.9 µM | [5] 14.8 µM | [6] 5.26 µM | [7] 21.7 µM | [8] 8.33 µM | [15] 5.26 µM | [12] 14.8 µM | [13] 24.3 µM | [14] 18.7 µM

COc1ccc(-c2coc3cc(O)cc(O)c3c2=O)cc1
active: [6] 10.5 µM | [11] 24.1 µM
not listed: [5] | [10] | [13] | [15]
inactive: all other assays above

COc1ncc(-c2ccc3nccc(-c4ccnnc4)c3c2)cc1NS(=O)(=O)c1ccc(F)cc1F
active: [1] 0.0418 µM | [2] 0.0026 µM | [3] 4.69 µM | [4] 0.001 µM | [5] 0.0743 µM | [6] 0.001 µM | [7] 0.0611 µM | [8] 0.001 µM | [9] 7.43 µM | [11] 1.52 µM | [15] 0.0662 µM | [12] 0.105 µM | [14] 0.0372 µM

O=C(NOCC(O)CO)c1cc(Br)c(F)c(F)c1Nc1ccc(I)cc1F (stereo not given)
active: [3] 14.8 µM | [5] 9.35 µM | [6] 0.132 µM | [11] 0.341 µM
inactive: [1] | [2] | [4] | [7] | [12] | [14]

CON=C(C(=O)N[C@@H]1C(=O)N2C(C(=O)OCOC(=O)C(C)(C)C)=C(C=Cc3scnc3C)CS[C@H]12)c1csc(N)n1
active: [6] 18.7 µM
not listed: [5] | [15]
inactive: all other assays above

CNC(=O)c1ccc2cc(C3(O)CCn4cncc43)ccc2c1 (stereo not given)
not listed: [10]
inactive: all other assays above

COc1ccc2c(Oc3ccc(NC(=O)c4c(C)n(CC(C)(C)O)n(-c5ccccc5)c4=O)nc3)ccnc2c1
active: [4] 0.469 µM | [6] 29.6 µM
inactive: [1] | [2] | [3] | [5] | [9] | [15] | [12]

CC#CCn1c(N2CCC[C@@H](N)C2)nc2c1c(=O)n(Cc1nc(C)c3ccccc3n1)c(=O)n2C
active: [5] 23.5 µM
not listed: [6] | [10] | [11] | [15]
inactive: all other assays above

COc1ccc(-n2c(C)c([N+](=O)[O-])c3ccc(O)cc32)cc1
active: [5] 7.43 µM | [6] 1.18 µM | [11] 19.2 µM | [15] 5.9 µM
not listed: [7] | [10] | [13]
inactive: all other assays above

Cc1ccc(C(=O)Nc2cccc(C(F)(F)F)c2)cc1Nc1nc(-c2cccnc2)nc2c1cnn2C
inactive: [2] | [9] | [11]
active: [1] 14.8 µM | [3] 14.8 µM | [4] 7.43 µM | [5] 9.35 µM | [6] 9.35 µM | [8] 8.33 µM | [15] 7.43 µM | [12] 13.2 µM | [13] 24.3 µM | [14] 20.9 µM

COc1cc(O)c2c(c1)C(=O)c1cc(C)cc(O)c1C2=O
not listed: [8] | [10]
inactive: all other assays above
